The source made the active and inactive calls. No rule for the calls is given here.
How the values were obtained:
[1] = AOX inhibitors, oxygen consumption, profiling panel (AID 1259412); details: AOX-dependent respiration, at 500 µM; for growth (% of control): O2 uptake, measured here: growth; for O2 uptake (% of control): measured here: O2 uptake, control condition (no AOX);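 as to growth (% of control): growth monitored over 72 h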
[2] = system: alternative oxidase (AOX); assay: as above; details: AOX-dependent respiration, at 500 µM, stronger effect = lower value
[3] = AOX-dependent treatment condition, stronger effect = lower value

SMILES	growth (% of control) [1, 3]	growth (% of control) ([1]; control condition)	O2 uptake (% of control) ([1]; stronger effect = lower value)	O2 uptake (% of control) [2]
Nc1cccc(S(=O)(=O)c2cccc(NC(=O)c3ccccc3)c2)c1	93.3%	84.2%	112%	98.2% (inactive)
N#Cc1cccc(C(=O)Nc2cccc(Br)c2)c1	62.4%	89.7%	82.6%	21.3% (active)
Cc1cccc(C(=O)Nc2cccc(Br)c2)c1	26.6%	101%	90.2%	18.6% (active)
Cc1cccc(C(=O)Nc2cccc([N+](=O)[O-])c2)c1	36.7%	80.2%	98.8%	34.3% (active)
O=C(Nc1cccc(I)c1)c1cccc(F)c1	67.2%	97.5%	77.3%	21.9% (active)
NC(=O)c1ccccc1NC(=O)c1cccc(F)c1	88.1%	94.5%	85.1%	81% (inactive)
O=C(Nc1ccc(N2CCOCC2)cc1)c1ccccc1	85.7%	87.8%	93.3%	93.8% (inactive)
O=C(Nc1cccc(Cl)c1)c1cccc(Cl)c1	48.1%	80.2%	89.8%	9.19% (active)
O=C(Nc1cccc(I)c1)c1cccc(Cl)c1	63.1%	82.8%	88.3%	13.2% (active)
O=C(Nc1cccc(Br)c1)c1ccccc1	51.9%	71.6%	88.5%	15.7% (active)
Cc1cccc(C(=O)Nc2cccc(F)c2)c1	0.51%	43.4%	87.8%	30.7% (active)
COc1cccc(C(=O)Nc2ccccc2C(N)=O)c1	80.1%	82.1%	93.7%	76.2% (inactive)
O=C(Nc1cccc(F)c1)c1cccc(F)c1	23%	78.7%	103%	52.3% (active)
O=C(Nc1cccc(Br)c1)c1cccc(Br)c1	82.5%	91.3%	81%	16.5% (active)
O=C(Nc1cccc([N+](=O)[O-])c1)c1cccc(F)c1	91.1%	120%	92.7%	44.8% (active)
NC(=O)c1ccccc1NC(=O)c1cccc(Cl)c1	65.4%	68.9%	85.8%	41.6% (active)
N#Cc1cccc(C(=O)Nc2cccc(I)c2)c1	103%	117%	87.8%	32.6% (active)
O=C(Nc1ccccc1)c1cccc(Br)c1	75%	91.1%	89.6%	19.3% (active)
Cc1cccc(C(=O)NCc2ccc3c(c2)OCO3)c1	41.6%	48.8%	99%	25.8% (active)
COc1cccc(C(=O)Nc2cc(OC)c(OC)c(OC)c2)c1	104%	89%	101%	77.6% (inactive)

SMILES	growth (% of control) [1, 3]	growth (% of control) ([1]; control condition)	O2 uptake (% of control) ([1]; stronger effect = lower value)	O2 uptake (% of control) [2]
COc1cccc(C(=O)Nc2cccc([N+](=O)[O-])c2)c1	63.7%	109%	91.5%	31.9% (active)
O=C(Nc1cccc(NC(=O)c2cccc(Cl)c2)c1)c1cccc(Cl)c1	90.7%	114%	97.7%	49.2% (active)
O=C(Nc1cccc(OCc2ccccc2)c1)c1cccc(I)c1	36.7%	57%	100%	51.2% (active)
N#Cc1cccc(C(=O)Nc2ccccc2)c1	58.9%	89.5%	105%	69.6% (active)
COc1cccc(C(=O)Nc2cccc(OCc3ccccc3)c2)c1	105%	86.7%	91.3%	79% (active)
O=C(Nc1cccc(I)c1)c1ccccc1I	112%	94.8%	84%	13.1% (active)
Cc1cccc(C(=O)Nc2cccc(I)c2)c1	61.9%	110%	93.2%	13.3% (active)
O=C(Nc1cccc(Cl)c1)c1ccccc1	46.9%	118%	88%	21.5% (active)
COc1cccc(C(=O)NCc2ccc3c(c2)OCO3)c1	46.4%	57%	95.8%	36.4% (active)
O=C(Nc1cccc(NC(=O)c2cccc(I)c2)c1)c1cccc(I)c1	107%	116%	106%	89% (active)
Cc1cccc(C(=O)Nc2cccc(Cl)c2)c1	14.9%	65.6%	87.4%	20.9% (active)
Nc1cccc(S(=O)(=O)c2cccc(NC(=O)c3cccc(F)c3)c2)c1	84%	106%	104%	101% (inactive)
COc1cccc(C(=O)Nc2ccc(N3CCOCC3)cc2)c1	86.1%	86.6%	102%	92.3%
O=C(Nc1cccc(I)c1)c1cccc(Br)c1	88.2%	103%	92%	14.3% (active)
COc1cccc(C(=O)Nc2ccccc2)c1	43.8%	60.4%	95.1%	57.1% (active)
Cc1cccc(C(=O)Nc2ccccc2)c1	50%	83.2%	103%	42.3% (active)
O=C(Nc1cccc([N+](=O)[O-])c1)c1cccc(I)c1	68.4%	95.6%	93.5%	21% (active)
O=C(Nc1cccc(C(F)(F)F)c1)c1cccc(F)c1	7.63%	35.2%	83%	13.8% (active)
N#Cc1cccc(C(=O)Nc2cccc([N+](=O)[O-])c2)c1	91.7%	101%	110%	98.7%

Source: PubChem BioAssay AID1259412 (Laboratorio de Genomica e Expressao (LGE), UNICAMP, 2018)
